Pf Dd2 growth – P. falciparum Dd2 growth inhibition; activity change, % at 10 µM; 2.3% of 94,000 active; SYBR Green, 72 h; hits give low values; in the data active = activity change below about -80%
C diff HTS – blocks growth of Clostridium difficile; growth activity, negative = inhibition, % at 16 µg/mL (by protocol); 0.25% of 86,000 active; Clostridium difficile clinical isolate growth, OD600, 24 h; hits give low values;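 active = mean growth activity at or below -80% and every replicate also at or below -80%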;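 note: 0% = DMSO wells and -100% = levofloxacin 16 µg/mL wells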
* hit, by the source's call; / = no result shown. A selection: hits, their analogues and other compounds. The true share with any hit is near 2.4%.

SMILES | Pf Dd2 growth | C diff HTS
COc1ccc(C#Cc2ccc3c(c2)O[C@H](CN(C)C(=O)Nc2cccc(OC)c2)[C@H](C)CN([C@@H](C)CO)S3(=O)=O)cc1 | -86* | /
Cc1ccccc1-c1cnc2c(c1)C(=O)N([C@@H](C)CO)C[C@H](C)[C@H](CN(C)C(=O)c1ccncc1)O2 | 13 | 4
COc1ccc(S(=O)(=O)N(C)C[C@@H]2OCCCC[C@@H](C)Oc3ccc(N(C)C)cc3C(=O)N([C@@H](C)CO)C[C@H]2C)cc1 | -36 | -1
C[C@H]1CCCCO[C@@H](CN(C)S(=O)(=O)c2ccc(Cl)cc2)[C@@H](C)CN([C@@H](C)CO)C(=O)c2cc(N(C)C)ccc2O1 | / | 0
C[C@@H]1CCCCO[C@@H](CN(C)C(=O)Nc2cccc3ccccc23)[C@H](C)CN([C@H](C)CO)C(=O)c2cc(NC(=O)c3ccncc3)ccc2O1 | -85* | 3
COc1ccc2c3c([nH]c2c1)[C@@H](CO)N(Cc1cccnc1)CC31CCN(C(=O)CN(C)C)CC1 | -67 | 6
CCCNC(=O)N1[C@H](C#N)[C@@H](c2ccccc2-c2ccccc2F)[C@@H]1CO | -12 | -8
C[C@@H]1CN([C@@H](C)CO)C(=O)c2c(c3ccccc3n2C)-c2ccccc2CO[C@@H]1CN(C)S(=O)(=O)c1ccc(C(F)(F)F)cc1 | -89* | 1
C[C@H]1CN([C@@H](C)CO)C(=O)Cc2cc(NC(=O)Nc3cccc4ccccc34)ccc2O[C@@H]1CN(C)CC1CCCCC1 | -26 | -1
COc1ccc(-c2ccc([C@@H]3[C@@H](CO)N4C(=O)CN(C(=O)C5CCCC5)C[C@@H]34)cc2)cc1 | -86* | -9
O=C(C1CCCC1)N1CC(=O)N2[C@H](CO)[C@@H](c3ccc(-c4cccnc4)cc3)[C@@H]2C1 | 6 | -2
Cc1cc(C(=O)Nc2cccc3c2O[C@H](CN(C)C(=O)Nc2ccc(C(F)(F)F)cc2)[C@@H](C)CN([C@H](C)CO)C3=O)n(C)n1 | -2 | -4
C[C@@H]1CN([C@H](C)CO)C(=O)c2cc(C#Cc3ccccc3)cnc2O[C@@H]1CN(C)CC1CCOCC1 | -28 | 7
COc1ccc(NC(=O)Nc2ccc3c(c2)C(=O)N([C@@H](C)CO)C[C@@H](C)[C@@H](CN(C)CC2CCCCC2)OCCCC[C@H](C)O3)cc1 | -72 | -5
CO[C@H]1CN(C)C(=O)c2ccc(NC(=O)Nc3ccc(C(F)(F)F)cc3)cc2OC[C@@H](C)NC[C@@H]1C | -76 | /
C[C@@H]1CCCCO[C@H](CN(C)Cc2ccc(Cl)c(Cl)c2)[C@@H](C)CN([C@@H](C)CO)C(=O)c2cc(NC(=O)Cc3ccccc3)ccc2O1 | -86* | -2
C[C@H](CO)N1C[C@H](C)[C@H](CN(C)C(=O)Cc2ccncc2)Oc2ncc(C#C[C@@H](C)O)cc2C1=O | 8 | -8
C[C@H]1CN([C@@H](C)CO)C(=O)c2cccc(NC(=O)CCCCCC(=O)Nc3ccccc3N)c2O[C@@H]1CN(C)CC1CC1 | -78 | -17
O=C(C[C@H]1C[C@@H]2c3cc(NC(=O)Nc4ccccc4F)ccc3O[C@@H]2[C@@H](CO)O1)NCc1ccncc1 | -4 | -5
C[C@@H]1CN([C@@H](C)CO)C(=O)c2c(c3ccccc3n2C)-c2ccccc2CO[C@@H]1CN(C)C(=O)N[C@H](C)c1ccccc1 | -22 | -6
C[C@@H]1CN([C@H](C)CO)C(=O)Cc2cc(NS(=O)(=O)c3ccccc3)ccc2O[C@H]1CN(C)C(=O)Nc1ccc(F)cc1 | 12 | 2
CN1CCN(C(=O)C[C@@H]2C=C[C@H](NC(=O)Cc3ccccn3)[C@H](CO)O2)CC1 | 20 | /
Cn1cnc(S(=O)(=O)N2CC[C@@H]3[C@@H](CO)Nc4ccc(C#Cc5ccccc5F)cc4[C@@H]32)c1 | 10 | -12
COc1ccc(C#Cc2cnc3c(c2)C(=O)N([C@H](C)CO)C[C@H](C)[C@H](CN(C)C)O3)cc1 | -59 | 0
CCCNC(=O)N1CCC2(CC1)CN(C(C)=O)[C@@H](CO)c1[nH]c3cc(OC)ccc3c12 | -47 | /
SMILES | Pf Dd2 growth | C diff HTS
CN(C)C(=O)C[C@@H]1CC[C@@H]2[C@H](COc3ccc(NC(=O)c4ccc(F)cc4)cc3C(=O)N2C)O1 | / | -4
COc1ccccc1C#Cc1ccc2c(c1)[C@H]1[C@H](CCN1C(=O)c1ccc(F)cc1)[C@H](CO)N2 | 12 | -97*
O=C(C[C@H]1CC[C@H]2[C@@H](COC[C@@H](O)CN2S(=O)(=O)c2cccc(Cl)c2)O1)Nc1ccc(-c2ccccc2)cc1 | -10 | 14
C[C@@H]1CN([C@H](C)CO)C(=O)c2c(c3ccccc3n2C)-c2ccccc2CO[C@@H]1CN(C)Cc1ccc(Cl)c(Cl)c1 | -85* | 8
O=C(Nc1ccc(F)cc1)N[C@@H]1CC[C@@H](CCNC(=O)c2cc(Cl)cc(Cl)c2)O[C@@H]1CO | -26 | -2
C[C@@H]1CN([C@@H](C)CO)C(=O)c2cccc(NC(=O)c3cnccn3)c2O[C@H]1CN(C)Cc1ccc(Cl)c(Cl)c1 | -83* | -16
CCC(=O)Nc1ccc2c(c1)OC[C@H](C)N(Cc1ccccn1)C[C@H](C)[C@H](OC)CN(C)C2=O | -84* | /
CCCN(C)C[C@@H]1Oc2ncc(C#Cc3cccc(OC)c3)cc2C(=O)N([C@H](C)CO)C[C@@H]1C | -45 | 28
CCCC(=O)N1CC2(CCN(Cc3cccnc3)CC2)c2c([nH]c3cc(OC)ccc23)[C@H]1CO | -45 | -3
C[C@@H]1CN([C@@H](C)CO)C(=O)c2cc(NC(=O)Cc3ccccc3)ccc2O[C@H]1CN(C)C(=O)Nc1ccc(F)cc1 | -5 | -1
CCCc1cn(CC[C@@H]2CC[C@@H](NS(=O)(=O)c3ccc(-c4ccccc4)cc3)[C@@H](CO)O2)nn1 | -91* | -7
C[C@@H]1CN([C@@H](C)CO)C(=O)c2cccc(NC(=O)c3nc4ccccc4s3)c2O[C@H]1CN(C)C(=O)Nc1cccc2ccccc12 | -94* | /
C[C@H]1CN([C@@H](C)CO)C(=O)c2cccc(NC(=O)Nc3ccc4c(c3)OCO4)c2O[C@@H]1CN(C)Cc1ccc(C(=O)O)cc1 | 0 | -2
C[C@@H]1CCCCO[C@H](CN(C)C(=O)C2CCCCC2)[C@@H](C)CN([C@@H](C)CO)C(=O)c2cc(NC(=O)Nc3ccc(F)cc3)ccc2O1 | -90* | -1
COc1ccc(NC(=O)N2CC(=O)N3[C@@H](CO)[C@H](c4ccc(C#CCC5CCCC5)cc4)[C@@H]3C2)cc1 | -90* | -3
C[C@H](CO)N1C[C@H](C)[C@@H](CN(C)C(=O)Nc2ccc(C(F)(F)F)cc2)Oc2ccc(NC(=O)Nc3cccc4ccccc34)cc2CC1=O | -22 | 7

Screening data: PubChem, Broad Institute
